Bioassay records as filed in PubChem.
This is a sample that favours compounds with a hit; in the whole collection about 8.1% have one here.
PINK1 expr mod: changes PINK1 expression. PINK1 immunofluorescence, high-content cytometry, 24 h. AID 624263. Potency, µM (titrated, usually from 76.6 µM), for the others: top-dose activation (PINK1 increase), hits mostly activators. hit rate 0.2% among 410,000; active = well fitted activation curve with a large enough effect; inconclusive = small, poorly fitted or top-dose-only effect; cell line not stated here; also: % of control where 0% means no effect; nearly all actives have a fitted effect of over 65% in size
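Stable cell line treated 24 h with compounds at 5 concentrations (CCCP controls), then fixed and immunostained for PINK1 plus nuclear and cell stains; PINK1 immunofluorescence quantified by laser-scanning microplate cytometry.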
Sfp PPTase inh: blocks B. subtilis Sfp PPTase activity; Biochemical Sfp PPTase activity, qHTS; Potency, µM, for the others: largest response in the series, negative = inhibition, usual class: inhibitors; hit rate 3.5% among 310,000; AID 1490;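 also: the enzyme is Sfp with the accession as filed and its product quenches rhodamine fluorescence; 0% = enzyme reaction without inhibitor and -100% = no enzyme wells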
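After 15 min at room temperature with compound, 15 nM Sfp received 5 uM rhodamine-CoA plus 12.5 uM BHQ-2-ybbR (50 mM Hepes pH 7.6, 10 mM MgCl2). Rate came from the fluorescence difference over 30 min, ex 525/em 598 nm.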
Epigenetic reg: regulators of epigenetic silencing causing reporter derepression in mouse cells | AID 1865 | murine LDR cells, GFP reporter derepression, 30 h | Potency, µM (titrated, usually from 53.9 µM), for the others: at the top dose GFP activation, hits mostly activators | hit rate 0.2% among 280,000; also: % of control where 0% means no effect; nearly all actives have a fitted effect of over 60% in size
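GFP-positive cell count by laser-scanning cytometry (objects 20–120 um) after 30 h, 37 C compound exposure of murine LDR cells; reporter is CMV-GFP integrated at a silenced locus, inducible by HDAC or DNMT inhibitors.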
VP16 counter: Gal4-VP16 reporter inhibition counter-screen; Drosophila S2 Gal4-VP16 UAS-luciferase, luminescence, 20 h; Potency, µM (titrated, usually from 53.6 µM), without a hit: top-dose activity, negative = inhibition, actives largely listed as inhibitors; hit rate 3.5% among 310,000; AID 2546;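 also: Gal4-VP16 expression switched on by copper sulfate through the metallothionein promoter; % is scaled to controls: 0 for no effect and ±100 for the full control effect; nearly all actives have a fitted effect of over 50% in size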
RORgamma inh: ROR gamma (mouse) transcription inhibition. P51450. Drosophila S2 Gal4-RORgamma UAS-luciferase reporter, 20 h. Potency, µM (titrated, usually from 53.6 µM), inactives show at the top dose activity change, negative = inhibition, usual class: inhibitors. hit rate 5.4% among 310,000; also: % is scaled to controls: 0 for no effect and ±100 for the full control effect; nearly all actives have a fitted effect of over 60% in size
Target sequence (P51450 whole entry, looked up, the tested form may be a part): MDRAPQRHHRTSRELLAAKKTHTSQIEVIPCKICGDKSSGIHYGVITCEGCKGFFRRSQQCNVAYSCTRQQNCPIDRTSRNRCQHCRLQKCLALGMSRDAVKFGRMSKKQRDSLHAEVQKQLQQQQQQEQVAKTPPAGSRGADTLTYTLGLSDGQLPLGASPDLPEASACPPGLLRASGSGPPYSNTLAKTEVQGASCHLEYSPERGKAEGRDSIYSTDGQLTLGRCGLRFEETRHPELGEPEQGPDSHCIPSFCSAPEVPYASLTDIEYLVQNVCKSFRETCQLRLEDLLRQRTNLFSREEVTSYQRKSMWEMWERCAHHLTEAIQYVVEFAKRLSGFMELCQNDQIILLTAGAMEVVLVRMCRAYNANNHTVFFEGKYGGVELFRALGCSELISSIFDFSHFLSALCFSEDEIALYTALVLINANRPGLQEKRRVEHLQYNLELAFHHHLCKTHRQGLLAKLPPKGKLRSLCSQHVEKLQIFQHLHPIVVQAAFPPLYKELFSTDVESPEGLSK
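Drosophila S2 cells stably expressing Gal4-DBD/mouse RORγ fusion under metallothionein promoter plus UAS-luciferase; compound 1 h, then 700 uM CuSO4 induction for 20 h at ambient temperature; inhibition read as reduced luminescence.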
ClpP mod: qHTS Assay for Activators of ClpP; purified B. subtilis ClpP, FRET peptide cleavage, 20 min; Potency, µM (titrated, usually from 57.5 µM), without a hit: at the top dose activity change, negative = active; hit rate 1.9% among 340,000; AID 651965, 2013; active = well fitted falling curve with a large enough effect; inconclusive = small, poorly fitted or top-dose-only effect; inactive = no such curve, though single readings can be large or run the other way; also: the source files actives as falling curves though it sought activators and does not explain the sign; nearly all actives have a fitted effect of over 65% in size
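FRET quenching reversal measured ClpP activation: 10 microg/mL B. subtilis ClpP at pH 8 with the FRET-FV decapeptide, read at 430 nm after 320 nm excitation. The 20-min minus 0-min signal was scaled between DMSO/no-enzyme wells and ADEP (5.8 microM final).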
Numbers without * were called inactive; ? = inconclusive; / = not tested or not shown; [ ] = dose if it differs, or a comment. Unless noted, calls follow the shape of the dose curve; as a rule, active = well fitted curve in the direction sought with a large enough effect; inconclusive = small, poorly fitted or top-dose-only effect, or another doubt; inactive = no such curve, though single readings can be large; an effect the other way counts as inactive or inconclusive. Potency is read from the fitted curve at half-maximal effect.

SMILES	PINK1 expr mod	Sfp PPTase inh	Epigenetic reg	VP16 counter	RORgamma inh	ClpP mod
Cc1nc(-c2ccccc2)cn(O)c1=O	-1%	-26%	0%	-72%	6.3µM*	?
CCOC(=O)c1nn(-c2ccccc2)c2nnc(Cc3ccc(Cl)cc3)c(=O)n12	0%	13%	5%	-12%	9%	-1%
O=C1/C(=C\c2ccc(O)cc2)SC(=S)N1c1cccnc1	11%	-28%	2%	-7%	21%	0%
COc1ccc(OC)c(-c2ccnc(-n3ncc(C(=O)N4CCN(CCO)CC4)c3C3CC3)n2)c1	0%	/	/	/	/	/
CCOCCCn1c(=S)[nH]c2cc(C(=O)N3CCN(C)CC3)ccc2c1=O	-3%	-25%	-1%	-2%	2%	0%
COc1ccc(-c2nc3ccccc3o2)cc1NC(=O)c1ccc(Br)o1	7%	-19%	16%	-6%	21%	22µM*
Cc1ccc(C(=O)Nc2cc3ccccc3oc2=O)cc1	12%	-3%	2%	?	1.6µM*	/
COc1ccc2ccc3c(c2c1)N=CC1(O3)N(C)c2ccccc2C1(C)C (stereo unspecified)	9%[38.3 µM]	-4%	0%	11%	?	-13%
COc1ccc2nc(NC(=O)C3CCN(S(=O)(=O)c4cccc5nsnc45)CC3)sc2c1	-2%	2%	-2%	5%	?	-6%
C/C(=N\NC(=O)c1cccnc1)c1cccc([N+](=O)[O-])c1	-1%	20%	0%	-3%[10 µM]	1%	-3%
CC1(C)Cc2c(c(-c3ccco3)nc3sc4c(NCC5CCCO5)ncnc4c23)CO1 (stereo unspecified)	7%	20µM*	-1%	-19%	-9%	16µM*
Oc1ccccc1-c1nc2cnccn2c1Nc1ccc(Cl)cc1	20%	/	1%	/	/	-4%
CC1(C)C=C(c2ccc(C=O)s2)CC(C)(C)N1	0%	-2%	0%	-8%	-16%	-4%
CCN(C(=O)C(=O)c1c(C)[nH]c2ccccc12)c1ccccc1	0%	/	/	/	/	1%
Oc1ccccc1C1Nc2cccc3cccc(c23)N1	1%	22µM*	7%	-15%	16%	-6%
CCOC(=O)CNC(=O)CSc1nc(-c2ccccc2)ns1	0%	18µM*	-4%	25%	?	/
CCC(CC)c1nnc(NC(=O)C2CC(=O)N(CCc3ccc(F)cc3)C2)s1 (stereo unspecified)	1%	11µM*	/	?	?	/
CCCC[C@@H]1CNC(=S)N1CCc1cccc(F)c1	2%	-2%	-1%	4µM*	1.4µM*	-2%
CC(C)CC(=O)NC(=S)NNC(=O)c1ccc(NC(=O)C2CCCCC2)cc1	0%	5%	-1%	7%	-7%	-1%
COc1ccc(-c2nc(CS(=O)CC(=O)NCc3ccc4c(c3)OCO4)c(C)o2)cc1OC (stereo unspecified)	-2%	3%	/	-17%	?	3%
O=C(NC(=O)c1ccccc1O)c1ccc2c(c1)CCO2	-1%	18%	2%	?	5µM*	/
Cc1ccc(NC(=O)CN2C(=O)C(c3ccc(C(C)(C)C)cc3)=NC2(C)C)cc1	1%	/	1%	/	/	3%
O=c1oc2ccccc2c(O)c1Cc1cc(Cl)c2cccnc2c1O	13%	26%	2%	1.1µM*	0.79µM*	/
COc1cccc(NC(=O)c2ccc(CNS(=O)(=O)c3ccc4c(c3)C(C)(C)C(=O)N4C)cc2)c1	2%	/	0%	/	/	0%
O=[N+]([O-])c1cccc(C2=N[C@@H](Cc3ccccc3)CO2)c1	/	-20%	-3%	9%	18%	/
CC1Cc2c(-c3ccccc3)nc3c(c2CO1)CN(CCOc1ccccc1)CC3 (stereo unspecified)	/	4%	1%[10.1 µM]	-2%[10 µM]	5%[10 µM]	/
COCCCNC(=S)NNC(=O)c1cc(C2CC2)nc2ccccc12	2%	19%	/	?	2.8µM*	33%
COC(=O)N/N=C/c1ccccc1Cl	1%	21%	-1%	16%	8%	-3%
